Assay outcomes from PubChem.
DPM-DC inhibit: S. pneumoniae DPM-DC inhibition | actives 0.49% (n = 65,000) | purified DPM-DC, PK/LDH coupled NADH fluorescence | AID 556 | calls only at 10 µM;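 active = the 320 compounds with the highest percent inhibition in the single-dose primary screen, excluding strongly autofluorescent ones, cut at about 32% in these data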;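 note: kinetic rate of NADH fluorescence loss reporting ADP formed by the decarboxylase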
A340 absorber: compound absorbs light at 340 nm; compound absorbance at 340 nm, fold over control; fold change at 10 µM; 65,000 tested, under 10 active; AID 708;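 active = at 10 µM dose, initial 340 nm absorbance at least 2 fold that of control wells; inactive = change under 2 fold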;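 note: initial absorbance extrapolated from kinetic A340 decline of NADH oxidation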
Spn PMK inh: S. pneumoniae PMK inhibition. actives 0.49% (n = 65,000). purified PMK, PK/LDH-coupled NADH absorbance 340 nm. inhibition, % at 10 µM. AID 539;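 active = top-ranked compounds by inhibition in the single 10 µM screen, taking a fixed number of the strongest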
MK inhibit: S. pneumoniae mevalonate kinase inhibition; purified MK, PK/LDH-coupled NADH absorbance 340 nm; inhibition, % at 10 µM; actives 0.48% (n = 65,000); AID 555;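 active = ranked among the strongest by inhibition in the single 10 µM screen, a fixed top-ranked set picked for dose follow-up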
NADH enzymes: inhibition of NAD/NADH coupling enzymes, library profiling. coupled PK/LDH NADH assays, four targets. IC50, µM (titrated, usually from 10 µM). actives 0.02% (n = 65,000). AID 774;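 active = single-dose screening hits from any of four coupled enzyme assays that gave an IC50 when retested across doses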;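 note: the DPM-DC format reads NADH fluorescence rather than 340 nm absorbance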
Fluor 339 460: intrinsic fluorescence of library compounds, ex339/em460 – biochemical, MLSMR library, data from DPM-DC assay, artefact control, profiling panel. compound autofluorescence, ex339/em460 nm, NADH buffer; hits give high values; 1 = no-compound wells, NADH background. fluorescence fold increase at 10 µM. actives 5.5% (n = 65,000);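 active = at 10 µM, mean starting fluorescence two-fold or more over control wells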;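 note: signal is the first read of a kinetic run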
Of the large screens only hits and unclear results are named; the others gave an inactive call. A selection: hits, their analogues and other compounds. The true share with any hit is near 6.5%.

O=C(O)c1cc(-c2ccco2)nc2ccccc12	Fluor 339 460 3.7 (not shown: DPM-DC inhibit)
O=C(O)c1ccc(S(=O)(=O)NC2CCCc3ccccc32)cc1 (stereo not drawn)	none
c1ccn2c(c1)nc1c2nc2ccccn21	Fluor 339 460 3.8 (not shown: DPM-DC inhibit)
CCOC(=O)c1[nH]c2ccc(OC)cc2c1NC(=O)CCN1CCCC(C)C1 (stereo not drawn)	Fluor 339 460 2.2 (not shown: DPM-DC inhibit, MK inhibit)
CCN(CC)c1ccc2c(C)c(CN3CCOCC3)c(=O)oc2c1	Fluor 339 460 4.3 (not shown: DPM-DC inhibit)
CC(CC(=O)O)NCC1COc2ccccc2O1 (stereo not drawn)	Spn PMK inh 26.0
O=C(O)c1c[nH]c2ccc(S(=O)(=O)N3CCOCC3)cc12	none
COc1ccc(-n2c(N)c(C(=O)NCC3CCCO3)c3nc4ccccc4nc32)c(OC)c1 (stereo not drawn)	Fluor 339 460 3.9 (not shown: DPM-DC inhibit)
Cc1c(-c2ccc(F)cc2)nc(N)c(C#N)c1-c1ccco1	Fluor 339 460 2.4
COc1cc2[nH]c3c(N4CCN(c5ccccn5)CC4)ncnc3c2cc1OC	Fluor 339 460 3.7 (not shown: DPM-DC inhibit)
NC(=O)c1cnn2c(C(F)(F)F)cc(-c3ccccc3)nc12	Fluor 339 460 2.1
Cc1ccc(OCC(=O)N(C)CCc2ccccn2)cc1	MK inhibit 53.0
O=C(Nc1ccccn1)c1cccc(S(=O)(=O)N2CCOCC2)c1	none
Cc1cc(C)c(C#N)c(SCC(=O)CC(=O)OC(C)C)n1	Fluor 339 460 2.98
CC1CCN(S(=O)(=O)c2ccc(NC(=O)CN3CCN(C)CC3)cc2)CC1	MK inhibit 48
COc1ccc2cc3cc(C(=O)NCc4ccc5c(c4)OCO5)oc3nc2c1	Fluor 339 460 5.1 (not shown: DPM-DC inhibit)
Cc1noc(NS(=O)(=O)c2ccc(N3Cc4ccccc4C3=O)cc2)c1C	none
COc1ccccc1-n1cc(C(=O)NCC(=O)N2CCN(c3ccccn3)CC2)c2ccccc2c1=O	none
Cn1cc(SCC(=O)Nc2nc3ccccc3s2)c2ccccc21	none
Cn1c(=O)n(C)c2cc(/C=N/n3cnnc3)ccc21	Fluor 339 460 2.8
CCOC(=O)c1c(COc2ccccc2)oc2ccc(O)cc12	none
N#Cc1c(-c2ccco2)cc(-c2ccccn2)nc1N	Fluor 339 460 3.73 (not shown: DPM-DC inhibit)
CC1(C)CC(=O)C2=C(C1)N(Cc1ccco1)C(=O)C2(NC(=O)c1cccnc1)C(F)(F)F (stereo not drawn)	none
COC(=O)Cc1c(C)c2ccc(OCC(=O)N3CCOCC3)cc2oc1=O	Fluor 339 460 2.9 (not shown: DPM-DC inhibit)
CCN(CC)C(=O)C1CCN(Cc2ccc(Br)cc2)CC1	Fluor 339 460 2.73
Cc1nc(SCc2ccccc2)c(C(F)(F)F)c(=O)[nH]1	none
CCN(CC)c1ccc(-c2nn3c(-c4ccccc4OC)nnc3s2)cc1	Fluor 339 460 3.6 (not shown: DPM-DC inhibit)
COc1cc(OC)cc(-n2nnnc2SCC(=O)NCc2ccc3c(c2)OCO3)c1	none
Cc1oc2c(CN(C)C)c(O)ccc2c(=O)c1-c1ccc2ccccc2n1	none
N#Cc1c(-c2cccs2)cc(-c2cccnc2)nc1N	Fluor 339 460 3.8 (not shown: DPM-DC inhibit)
O=c1oc2c3c4c(cc2c(C(F)(F)F)c1CCN1CCOCC1)CCCN4CCC3	none
Cc1ccc2cc(C#N)c(NCCNC(=O)C3CC3)nc2c1C	Fluor 339 460 3.2
c1ccc(-c2nn3c(-c4ccco4)nnc3s2)nc1	none
c1ccc2[nH]c(-c3ccnc4ccccc34)nc2c1	Fluor 339 460 2.06 (not shown: DPM-DC inhibit)
Cc1onc(-c2c(F)cccc2Cl)c1C(=O)Nc1cccc2nsnc12	Fluor 339 460 2.95
Cc1ccc(-c2nnc(-c3ccc(NC(=O)c4ccco4)cc3)o2)cc1	Fluor 339 460 3
NC(=O)c1ccccc1NC(=O)CS(=O)(=O)Cc1ccccc1	none
COc1ccc2c(c1)c1c(n2C(C)=O)C(OC(C)=O)=NCC1	Fluor 339 460 2.3 (not shown: DPM-DC inhibit)
CC(C)OCCCn1c(-c2ccco2)nc2nc3ccccc3nc21	Fluor 339 460 3.8 (not shown: DPM-DC inhibit)
COc1ccc2[nH]cc(C(=O)CN3CCCC(C)C3)c2c1 (stereo not drawn)	Spn PMK inh 25.0
Cc1cc2cc(CN(CCCO)S(=O)(=O)c3cccc4nsnc34)c(=O)[nH]c2cc1C	none
CCOc1ccccc1OCCCCN1CCCC1	MK inhibit 50.0
N#Cc1nc(COc2ccccc2)oc1N1CCN(Cc2ccccc2)CC1	none
CCCCCn1c(CCNC(=O)c2cccs2)nc2ccccc21	none
Cc1ccc(Nc2ncc3c(n2)CC(c2ccco2)CC3=O)c(C)c1 (stereo not drawn)	none
CCc1c(C)c(C#N)c2nc3ccccc3n2c1Nc1c(C)n(C)n(-c2ccccc2)c1=O	DPM-DC inhibit active
OCCN1CCN(c2ncnc3c2sc2nc(N4CCOCC4)c4c(c23)CCC4)CC1	Fluor 339 460 2.1 (not shown: DPM-DC inhibit)
CCCOc1ccccc1C1NC(=O)NC(C)=C1C(=O)OCCOCC (stereo not drawn)	none
Cc1ccc2cc(CN(CC(C)C)C(=O)C3CCCO3)c(=O)[nH]c2c1 (stereo not drawn)	none
O=C(OCC(=O)N1CCN(C(=O)c2ccco2)CC1)c1cc(-c2ccc(F)cc2)nc2ccccc12	Fluor 339 460 2.1 (not shown: DPM-DC inhibit)
CC(=O)c1cc2c(cc1NC(=O)CSc1nnc(C)s1)OCO2	Fluor 339 460 2
CCCCCOC(=O)c1cc(=O)[nH]c2ccccc12	Fluor 339 460 2
CCOC(=O)CCn1c2nc(C)cc(C)c2c(=O)n1-c1ccccc1	Spn PMK inh 64, Fluor 339 460 4.5 (not shown: DPM-DC inhibit)
COCC(=O)Nc1nc2n(n1)C(c1ccc(Cl)cc1)CC(c1ccc(OC)cc1)N2 (stereo not drawn)	Fluor 339 460 2.52
Cc1ccc(-c2noc(CCC(=O)NCCN3CCOCC3)n2)cc1	none
Cc1ccc(-c2nnc(SCC(=O)O)n2N)cc1	none
CCCc1cc(Nc2c(C)n(C)n(-c3ccccc3)c2=O)n2c(nc3ccccc32)c1C#N	none
O=c1c2[nH]c3cccc(Cl)c3c2ncn1CCN1CCCCC1	none
CCOC(=O)CC(=O)CSc1nc(-c2cccnc2)ccc1C#N	Fluor 339 460 2.1 (not shown: DPM-DC inhibit)
COc1ccc(OCC(=O)N2CCN(C(=O)COc3ccc(Br)cc3)CC2)cc1	none
CCCn1c(SCC(N)=O)nc2c(c1=O)C1(CCCC1)Cc1ccccc1-2	none
CN=C(C)C1=C(O)C(C(=O)OC)C(C)(C)CC1=O (stereo not drawn)	none
